PubChem BioAssay AID1159580 (chemical genetic matrix, 2015)
“And” between values parts separate entries of the source, which are not always exact repeats. Identical values can stand only once. The campaign covered roughly 5,500 compounds. About 2,000 (36%) were called active. Not shown: some 18% with an inconclusive outcome. No stated cut-off is given here; in the data, active means normalized growth mostly below about 0.91 (no sharp cut-off); inconclusive means no clear call, values can overlap the other calls; inactive means mostly above about 0.92. The list shows a part of the results.

Assay: chemical genetic growth profiling, strain panel (AID 1159580);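 further: tested at 20 µM; growth read once vehicle control cultures reached saturation at 30 °C; 1 = growth at the plate median or of vehicle wells; lower values mean less growth of the strain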
Details: growth OD

Measured: normalized growth

CC(C)NCC(O)c1cc(O)cc(O)c1 (centres undefined)
inactive: S. cerevisiae deletion strains, locus YJR043C, strain POL32, active compounds read low 1.02 | S. cerevisiae deletion strains, locus YJR066W, strain TOR1, active compounds read low 0.916 | S. cerevisiae deletion strains, locus YKL009W, strain mrt4, active compounds read low 0.967 | S. cerevisiae deletion strains, locus YKL068W, active compounds read low 0.989 | S. cerevisiae deletion strains, locus YKL085W, strain MDH1 (second series), active compounds read low 0.979 | S. cerevisiae deletion strains, locus YKL085W, strain MDH1, active compounds read low 0.979 | S. cerevisiae deletion strains, locus YKL160W, strain elf1, active compounds read low 0.983 | S. cerevisiae deletion strains, locus YKL190W, strain CNB1, active compounds read low 0.989 | S. cerevisiae deletion strains, locus YKR001C, strain vps1, active compounds read low 1.02 | S. cerevisiae deletion strains, locus YKR026C, strain gcn3, active compounds read low 1 | S. cerevisiae deletion strains, locus YKR091W, strain srl3, active compounds read low 0.986 | S. cerevisiae deletion strains, locus YLL001W, strain dnm1, active compounds read low 0.951 | S. cerevisiae deletion strains, locus YLL026W, active compounds read low 0.999 | S. cerevisiae deletion strains, locus YLL041C, strain sdh2, active compounds read low 0.99 | S. cerevisiae deletion strains, locus YLR027C, strain aat2, active compounds read low 0.998 | S. cerevisiae deletion strains, locus YLR039C, strain RIC1, active compounds read low 0.995 | S. cerevisiae deletion strains, locus YLR058C, strain SHM2, active compounds read low 0.994 | S. cerevisiae deletion strains, locus YLR102C, strain apc9, active compounds read low 0.994 | S. cerevisiae deletion strains, locus YLR113W, strain HOG1, active compounds read low 0.972 | S. cerevisiae deletion strains, locus YLR221C, strain rsa3, active compounds read low 0.983 | S. cerevisiae deletion strains, locus YLR258W, strain gsy2, active compounds read low 0.993 | S. cerevisiae deletion strains, locus YLR262C, strain YPT6 (second series), active compounds read low 0.972 | S. cerevisiae deletion strains, locus YLR262C, strain YPT6, active compounds read low 0.98 | S. cerevisiae deletion strains, locus YLR268W, strain sec22, active compounds read low 1.01 | S. cerevisiae deletion strains, locus YLR320W, strain mms22, active compounds read low 0.984 | S. cerevisiae deletion strains, locus YLR330W, strain CHS5, active compounds read low 0.998 | S. cerevisiae deletion strains, locus YLR342W, strain FKS1 (second series), active compounds read low 1.01 | S. cerevisiae deletion strains, locus YLR342W, strain FKS1, active compounds read low 0.987 | S. cerevisiae deletion strains, locus YLR357W, strain rsc2, active compounds read low 0.974 | S. cerevisiae deletion strains, locus YLR370C, strain arc18, active compounds read low 0.975 | S. cerevisiae deletion strains, locus YLR371W, strain rom2, active compounds read low 1 | S. cerevisiae deletion strains, locus YLR384C, strain iki3, active compounds read low 0.993 | S. cerevisiae deletion strains, locus YLR418C, strain cdc73, active compounds read low 0.984 | S. cerevisiae deletion strains, locus YML016C, strain PPZ1, active compounds read low 1.01 | S. cerevisiae deletion strains, locus YML032C, strain rad52, active compounds read low 1.01 | S. cerevisiae deletion strains, locus YML120C, strain ndi1, active compounds read low 0.965 | S. cerevisiae deletion strains, locus YML124C, strain tub3, active compounds read low 1 | S. cerevisiae deletion strains, locus YMR058W, strain fet3, active compounds read low 0.996 | S. cerevisiae deletion strains, locus YMR078C, strain ctf18, active compounds read low 0.988 | S. cerevisiae deletion strains, locus YMR125W, strain sto1, active compounds read low 0.971 | S. cerevisiae deletion strains, locus YMR129W, active compounds read low 0.992 | S. cerevisiae deletion strains, locus YMR205C, strain PFK2, active compounds read low 0.955 | S. cerevisiae deletion strains, locus YMR223W, strain ubp8, active compounds read low 0.975 | S. cerevisiae deletion strains, locus YMR231W, strain pep5, active compounds read low 0.998 | S. cerevisiae deletion strains, locus YMR307W, strain GAS1, active compounds read low 1.04 | S. cerevisiae deletion strains, locus YNL067W, strain RPL9B, active compounds read low 0.995 | S. cerevisiae deletion strains, locus YNL071W, strain lat1, active compounds read low 0.98 | S. cerevisiae deletion strains, locus YNL128W, strain TEP1, active compounds read low 0.967 and 0.965 | S. cerevisiae deletion strains, locus YNL153C, strain GIM3, active compounds read low 1.01 | S. cerevisiae deletion strains, locus YNL175C, strain NOP13, active compounds read low 1 | S. cerevisiae deletion strains, locus YNL183C, strain NPR1, active compounds read low 0.924 | S. cerevisiae deletion strains, locus YNL197C, strain WHI3, active compounds read low 1.01 | S. cerevisiae deletion strains, locus YNL209W, strain ssb2, active compounds read low 0.988 | S. cerevisiae deletion strains, locus YNL224C, strain SQS1, active compounds read low 0.997 | S. cerevisiae deletion strains, locus YNL233W, strain BNI4, active compounds read low 0.997 | S. cerevisiae deletion strains, locus YNL248C, strain rpa49, active compounds read low 0.985 | S. cerevisiae deletion strains, locus YNL250W, strain rad50, active compounds read low 0.979 | S. cerevisiae deletion strains, locus YNL271C, strain bni1, active compounds read low 0.98 | S. cerevisiae deletion strains, locus YNL298W, strain CLA4, active compounds read low 0.975 | S. cerevisiae deletion strains, locus YNL307C, strain MCK1, active compounds read low 0.995 | S. cerevisiae deletion strains, locus YNL322C, strain KRE1 (second series), active compounds read low 0.986 | S. cerevisiae deletion strains, locus YNR049C, strain mso1, active compounds read low 0.993 | S. cerevisiae deletion strains, locus YNR052C, strain pop2, active compounds read low 0.987 | S. cerevisiae deletion strains, locus YOL012C, strain htz1 0.863 | S. cerevisiae deletion strains, locus YOL147C, strain pex11, active compounds read low 0.992 | S. cerevisiae deletion strains, locus YOR001W, strain rrp6, active compounds read low 0.994 | S. cerevisiae deletion strains, locus YOR061W, strain CKA2, active compounds read low 1 | S. cerevisiae deletion strains, locus YOR069W, strain VPS5, active compounds read low 0.996 | S. cerevisiae deletion strains, locus YOR070C, strain gyp1, active compounds read low 0.993 | S. cerevisiae deletion strains, locus YOR080W, strain dia2, active compounds read low 1 | S. cerevisiae deletion strains, locus YOR083W, strain WHI5 (second series), active compounds read low 1 | S. cerevisiae deletion strains, locus YOR083W, strain WHI5, active compounds read low 0.96 | S. cerevisiae deletion strains, locus YOR106W, strain vam3, active compounds read low 0.976 | S. cerevisiae deletion strains, locus YOR136W, strain idh2, active compounds read low 0.997 | S. cerevisiae deletion strains, locus YOR144C, strain elg1, active compounds read low 1.01 | S. cerevisiae deletion strains, locus YOR184W, strain ser1, active compounds read low 0.991 | S. cerevisiae deletion strains, locus YOR231W, strain MKK1, active compounds read low 0.97 | S. cerevisiae deletion strains, locus YOR265W, strain rbl2, active compounds read low 0.994 | S. cerevisiae deletion strains, locus YOR270C, strain vph1, active compounds read low 0.98 | S. cerevisiae deletion strains, locus YOR290C, strain snf2, active compounds read low 0.929 | S. cerevisiae deletion strains, locus YOR316C, strain cot1, active compounds read low 0.993 | S. cerevisiae deletion strains, locus YPL051W, strain arl3, active compounds read low 0.989 | S. cerevisiae deletion strains, locus YPL055C, strain LGE1, active compounds read low 1.02 | S. cerevisiae deletion strains, locus YPL078C, strain atp4, active compounds read low 0.967 | S. cerevisiae deletion strains, locus YPL106C, strain sse1, active compounds read low 0.978 | S. cerevisiae deletion strains, locus YPL240C, strain hsp82, active compounds read low 0.984 | S. cerevisiae deletion strains, locus YPL241C, strain CIN2, active compounds read low 0.996 | S. cerevisiae deletion strains, locus YPL256C, strain CLN2, active compounds read low 0.953 | S. cerevisiae deletion strains, locus YPR119W, strain clb2, active compounds read low 0.984 | S. cerevisiae deletion strains, locus YPR141C, strain kar3, active compounds read low 0.976 | S. cerevisiae deletion strains, locus YPR163C, strain tif3, active compounds read low 0.991 | S. cerevisiae deletion strains, locus YPR167C, strain met16, active compounds read low 0.991 | S. cerevisiae deletion strains, strain wtn01, active compounds read low 0.998 | S. cerevisiae strains, strain wild type, active compounds read low 1.01
